Reference: paper PMC7862700, “An all-to-all approach to the identification of sequence-specific readers for epigenetic DNA modifications on cytosine”

Legend:
Experiment in all cases: DAPPL (digital affinity profiling via proximity ligation, sequencing); 10 mM Tris-HCl pH 7.5, 50 mM NaCl, 1 mM DTT, 4% glycerol, room temperature, 30 min; GST-TFs on glutathione beads, 16-mer random dsDNA library, 0.1% formaldehyde crosslink after washing; high values mean tight binding
FLI1 = biological target: T1, FLI1 (Homo sapiens, UniProt Q01543 1-452); settings: protein: recombinant; tags: N-terminal GST; dsDNA, one strand shown
T1 sequence: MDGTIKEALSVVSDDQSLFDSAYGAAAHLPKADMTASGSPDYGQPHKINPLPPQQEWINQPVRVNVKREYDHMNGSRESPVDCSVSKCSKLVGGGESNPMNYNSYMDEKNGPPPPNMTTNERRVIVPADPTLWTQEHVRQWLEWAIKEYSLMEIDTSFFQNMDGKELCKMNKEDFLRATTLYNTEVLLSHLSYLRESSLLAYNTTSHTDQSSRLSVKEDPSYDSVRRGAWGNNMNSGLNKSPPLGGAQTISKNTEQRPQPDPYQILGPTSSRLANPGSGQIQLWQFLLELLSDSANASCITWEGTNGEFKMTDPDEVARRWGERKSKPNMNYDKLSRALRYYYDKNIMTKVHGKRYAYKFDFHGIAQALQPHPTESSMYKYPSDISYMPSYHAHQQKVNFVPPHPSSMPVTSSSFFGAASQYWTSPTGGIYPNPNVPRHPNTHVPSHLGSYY
In short: (§1)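 GST fusions of human transcription factors were expressed in yeast and captured with glutathione beads. Once given DNA barcodes and pooled alongside a tag-only sample, they were incubated for 30 min at room temperature with 200 nmole of a random double-stranded 16-mer DNA library in Tris/NaCl/DTT/glycerol buffer, then washed, crosslinked (0.1% formaldehyde), proximity-ligated, PCR-amplified and sequenced on an Illumina NextSeq500. The binding signal of each hexamer is its read frequency for a factor divided by its frequency for the tag-only sample.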

ELK1 = biological target: T2, ELK1 (Homo sapiens, UniProt P19419 1-428); settings: protein: recombinant; tags: N-terminal GST; dsDNA, one strand shown
T2 sequence: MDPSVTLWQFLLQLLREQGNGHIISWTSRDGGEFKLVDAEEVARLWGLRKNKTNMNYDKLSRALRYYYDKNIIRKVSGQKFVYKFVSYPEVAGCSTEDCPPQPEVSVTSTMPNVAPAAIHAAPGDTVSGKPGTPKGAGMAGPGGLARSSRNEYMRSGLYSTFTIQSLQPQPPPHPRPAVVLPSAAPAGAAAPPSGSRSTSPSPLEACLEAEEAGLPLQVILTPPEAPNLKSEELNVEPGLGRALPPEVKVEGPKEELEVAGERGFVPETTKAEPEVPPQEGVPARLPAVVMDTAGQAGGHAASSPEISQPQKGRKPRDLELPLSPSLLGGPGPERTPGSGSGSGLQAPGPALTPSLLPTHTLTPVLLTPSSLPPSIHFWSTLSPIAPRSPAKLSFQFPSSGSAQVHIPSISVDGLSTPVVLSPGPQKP
In short: as §1

GABPA = biological target: T3, GABPA (Homo sapiens, UniProt Q06546 1-454); settings: protein: recombinant; tags: N-terminal GST; dsDNA, one strand shown
T3 sequence: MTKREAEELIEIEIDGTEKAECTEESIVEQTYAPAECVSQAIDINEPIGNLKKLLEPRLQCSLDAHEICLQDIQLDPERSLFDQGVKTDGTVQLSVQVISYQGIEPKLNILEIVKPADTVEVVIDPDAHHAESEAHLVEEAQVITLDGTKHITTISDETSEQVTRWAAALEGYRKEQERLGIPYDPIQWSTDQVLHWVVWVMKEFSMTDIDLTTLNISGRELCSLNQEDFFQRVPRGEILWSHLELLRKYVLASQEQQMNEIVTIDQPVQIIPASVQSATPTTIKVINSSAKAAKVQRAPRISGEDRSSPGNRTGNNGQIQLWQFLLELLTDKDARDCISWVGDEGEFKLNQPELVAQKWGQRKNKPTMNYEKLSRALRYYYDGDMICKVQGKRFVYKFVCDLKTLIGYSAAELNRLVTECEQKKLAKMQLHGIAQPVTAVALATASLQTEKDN
In short: as §1

ERG = biological target: T4, ERG (Homo sapiens, UniProt P11308 1-479); settings: protein: recombinant; tags: N-terminal GST; dsDNA, one strand shown
T4 sequence: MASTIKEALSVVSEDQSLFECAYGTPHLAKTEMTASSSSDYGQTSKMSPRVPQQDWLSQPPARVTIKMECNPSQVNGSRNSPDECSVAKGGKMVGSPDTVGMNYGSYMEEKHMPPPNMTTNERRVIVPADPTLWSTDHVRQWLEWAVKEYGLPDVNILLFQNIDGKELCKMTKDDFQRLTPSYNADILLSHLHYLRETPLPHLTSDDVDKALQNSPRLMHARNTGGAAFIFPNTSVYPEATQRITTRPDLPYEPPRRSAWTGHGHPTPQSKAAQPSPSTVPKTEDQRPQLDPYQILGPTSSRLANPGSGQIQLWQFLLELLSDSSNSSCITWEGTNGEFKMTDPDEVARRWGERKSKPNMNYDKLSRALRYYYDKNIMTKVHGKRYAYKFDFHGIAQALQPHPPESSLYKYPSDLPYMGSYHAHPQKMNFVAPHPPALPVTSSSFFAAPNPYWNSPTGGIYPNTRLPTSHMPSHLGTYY
In short: as §1

ELF1 = ELF1 (Homo sapiens, UniProt P32519 1-619); settings: protein: recombinant; tags: N-terminal GST; dsDNA, one strand shown
Sequence of ELF1 (P32519 whole entry): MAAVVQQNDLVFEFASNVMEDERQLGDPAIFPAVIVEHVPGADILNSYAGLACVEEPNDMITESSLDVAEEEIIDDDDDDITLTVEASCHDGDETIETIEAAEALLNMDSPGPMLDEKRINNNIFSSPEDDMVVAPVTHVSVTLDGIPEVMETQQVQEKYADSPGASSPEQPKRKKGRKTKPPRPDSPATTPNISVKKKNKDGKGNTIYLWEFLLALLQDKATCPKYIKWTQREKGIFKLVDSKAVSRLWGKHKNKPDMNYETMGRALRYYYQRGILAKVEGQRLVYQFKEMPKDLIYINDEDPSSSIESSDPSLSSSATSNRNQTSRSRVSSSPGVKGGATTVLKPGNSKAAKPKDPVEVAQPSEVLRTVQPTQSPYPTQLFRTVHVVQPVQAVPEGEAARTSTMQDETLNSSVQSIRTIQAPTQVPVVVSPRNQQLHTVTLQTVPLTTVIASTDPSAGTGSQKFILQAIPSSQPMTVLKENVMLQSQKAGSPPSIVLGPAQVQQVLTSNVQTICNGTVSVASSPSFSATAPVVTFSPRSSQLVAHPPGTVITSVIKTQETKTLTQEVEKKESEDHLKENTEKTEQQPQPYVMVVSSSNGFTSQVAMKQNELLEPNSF
In short: as §1

EHF = biological target: T5, EHF (Homo sapiens, UniProt Q9NZC4 1-300); settings: protein: recombinant; tags: N-terminal GST; dsDNA, one strand shown
T5 sequence: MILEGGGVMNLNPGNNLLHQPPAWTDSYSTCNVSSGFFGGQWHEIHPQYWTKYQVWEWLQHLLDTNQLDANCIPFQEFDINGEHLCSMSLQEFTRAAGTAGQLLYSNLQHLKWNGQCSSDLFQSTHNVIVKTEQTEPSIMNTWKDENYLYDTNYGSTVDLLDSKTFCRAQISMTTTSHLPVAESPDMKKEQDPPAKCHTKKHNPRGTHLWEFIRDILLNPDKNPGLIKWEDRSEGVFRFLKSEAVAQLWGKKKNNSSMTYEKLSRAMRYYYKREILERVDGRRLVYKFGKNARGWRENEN
In short: as §1

SPI1 = SPI1 (Homo sapiens, UniProt P17947 1-270); settings: protein: recombinant; tags: N-terminal GST; dsDNA, one strand shown
In short: as §1

SPIB = SPIB (Homo sapiens, UniProt Q01892 1-262); settings: protein: recombinant; tags: N-terminal GST; dsDNA, one strand shown
Sequence of SPIB (Q01892 whole entry): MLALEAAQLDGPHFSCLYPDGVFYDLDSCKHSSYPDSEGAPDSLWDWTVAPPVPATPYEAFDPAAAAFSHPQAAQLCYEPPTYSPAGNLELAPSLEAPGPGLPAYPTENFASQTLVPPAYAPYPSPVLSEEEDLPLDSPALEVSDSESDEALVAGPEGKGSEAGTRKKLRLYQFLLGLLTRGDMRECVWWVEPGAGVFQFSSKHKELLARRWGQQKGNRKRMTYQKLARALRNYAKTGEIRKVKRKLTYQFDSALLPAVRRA
In short: as §1

ELK3 = biological target: T6, ELK3 (Homo sapiens, UniProt P41970 1-407); settings: protein: recombinant; tags: N-terminal GST; dsDNA, one strand shown
T6 sequence: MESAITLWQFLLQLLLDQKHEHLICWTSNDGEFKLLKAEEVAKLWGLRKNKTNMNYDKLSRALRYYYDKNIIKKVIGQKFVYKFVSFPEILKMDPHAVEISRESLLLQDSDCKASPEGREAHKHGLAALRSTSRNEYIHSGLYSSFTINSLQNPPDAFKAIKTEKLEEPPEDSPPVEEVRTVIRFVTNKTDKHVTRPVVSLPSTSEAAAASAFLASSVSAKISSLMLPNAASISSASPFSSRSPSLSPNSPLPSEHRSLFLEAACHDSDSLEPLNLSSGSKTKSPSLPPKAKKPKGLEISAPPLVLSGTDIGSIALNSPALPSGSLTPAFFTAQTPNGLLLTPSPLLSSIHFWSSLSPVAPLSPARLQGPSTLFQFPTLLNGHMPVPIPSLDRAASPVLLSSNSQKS
In short: as §1

FEV = biological target: T7, FEV (Homo sapiens, UniProt Q99581 1-238); settings: protein: recombinant; tags: N-terminal GST; dsDNA, one strand shown
T7 sequence: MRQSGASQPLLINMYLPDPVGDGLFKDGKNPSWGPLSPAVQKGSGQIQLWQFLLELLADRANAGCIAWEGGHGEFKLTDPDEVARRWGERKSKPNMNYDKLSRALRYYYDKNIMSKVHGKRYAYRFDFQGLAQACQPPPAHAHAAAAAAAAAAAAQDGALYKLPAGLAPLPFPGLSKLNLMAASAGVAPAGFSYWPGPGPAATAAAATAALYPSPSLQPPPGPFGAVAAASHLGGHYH
In short: as §1

ETV5 = ETV5 (Homo sapiens, UniProt P41161 1-510); settings: protein: recombinant; tags: N-terminal GST; dsDNA, one strand shown
Sequence of ETV5 (P41161 whole entry): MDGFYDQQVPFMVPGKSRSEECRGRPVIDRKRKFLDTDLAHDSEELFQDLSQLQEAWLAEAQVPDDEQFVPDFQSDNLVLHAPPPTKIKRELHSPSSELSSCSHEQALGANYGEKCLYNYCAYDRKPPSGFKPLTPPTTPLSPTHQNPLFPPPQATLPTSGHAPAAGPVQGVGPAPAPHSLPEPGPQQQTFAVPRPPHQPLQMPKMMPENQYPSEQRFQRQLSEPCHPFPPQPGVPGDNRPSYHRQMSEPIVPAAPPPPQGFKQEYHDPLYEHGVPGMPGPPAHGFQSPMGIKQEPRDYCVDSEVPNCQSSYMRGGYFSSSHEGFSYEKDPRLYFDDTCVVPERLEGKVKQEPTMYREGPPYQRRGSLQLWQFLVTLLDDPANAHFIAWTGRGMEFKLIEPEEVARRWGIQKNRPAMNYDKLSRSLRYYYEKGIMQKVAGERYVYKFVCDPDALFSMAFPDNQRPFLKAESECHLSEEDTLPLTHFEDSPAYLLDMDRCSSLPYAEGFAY
In short: as §1

HSF1 = HSF1 (Homo sapiens, UniProt Q00613 1-529); settings: protein: recombinant; tags: N-terminal GST; chain copies: 3; dsDNA, one strand shown
Sequence of HSF1 (Q00613 whole entry): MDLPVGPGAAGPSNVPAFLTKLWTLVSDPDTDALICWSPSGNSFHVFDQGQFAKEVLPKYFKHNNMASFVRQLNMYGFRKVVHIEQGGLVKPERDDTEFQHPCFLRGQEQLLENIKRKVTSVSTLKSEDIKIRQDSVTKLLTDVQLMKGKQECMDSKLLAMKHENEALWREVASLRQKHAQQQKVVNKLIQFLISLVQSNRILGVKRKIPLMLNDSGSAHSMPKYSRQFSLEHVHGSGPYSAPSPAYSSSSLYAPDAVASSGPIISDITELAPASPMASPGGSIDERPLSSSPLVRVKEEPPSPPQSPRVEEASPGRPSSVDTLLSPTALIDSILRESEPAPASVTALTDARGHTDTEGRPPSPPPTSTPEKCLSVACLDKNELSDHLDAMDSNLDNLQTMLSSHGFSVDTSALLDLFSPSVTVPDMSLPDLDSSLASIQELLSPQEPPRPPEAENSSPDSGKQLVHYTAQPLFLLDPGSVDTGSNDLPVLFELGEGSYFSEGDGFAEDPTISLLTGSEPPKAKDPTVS
In short: as §1

SPIC = biological target: T8, SPIC (Homo sapiens, UniProt Q8N5J4 1-248); settings: protein: recombinant; tags: N-terminal GST; dsDNA, one strand shown
T8 sequence: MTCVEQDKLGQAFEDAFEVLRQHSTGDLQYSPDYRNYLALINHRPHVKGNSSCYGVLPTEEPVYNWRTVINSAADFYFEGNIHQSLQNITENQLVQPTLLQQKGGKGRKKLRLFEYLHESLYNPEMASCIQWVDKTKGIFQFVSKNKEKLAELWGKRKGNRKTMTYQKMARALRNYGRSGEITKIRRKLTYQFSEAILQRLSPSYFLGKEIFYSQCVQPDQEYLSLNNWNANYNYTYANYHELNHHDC
In short: as §1

ELF4 = ELF4 (Homo sapiens, UniProt Q99607 1-663); settings: protein: recombinant; tags: N-terminal GST; dsDNA, one strand shown
Sequence of ELF4 (Q99607 whole entry): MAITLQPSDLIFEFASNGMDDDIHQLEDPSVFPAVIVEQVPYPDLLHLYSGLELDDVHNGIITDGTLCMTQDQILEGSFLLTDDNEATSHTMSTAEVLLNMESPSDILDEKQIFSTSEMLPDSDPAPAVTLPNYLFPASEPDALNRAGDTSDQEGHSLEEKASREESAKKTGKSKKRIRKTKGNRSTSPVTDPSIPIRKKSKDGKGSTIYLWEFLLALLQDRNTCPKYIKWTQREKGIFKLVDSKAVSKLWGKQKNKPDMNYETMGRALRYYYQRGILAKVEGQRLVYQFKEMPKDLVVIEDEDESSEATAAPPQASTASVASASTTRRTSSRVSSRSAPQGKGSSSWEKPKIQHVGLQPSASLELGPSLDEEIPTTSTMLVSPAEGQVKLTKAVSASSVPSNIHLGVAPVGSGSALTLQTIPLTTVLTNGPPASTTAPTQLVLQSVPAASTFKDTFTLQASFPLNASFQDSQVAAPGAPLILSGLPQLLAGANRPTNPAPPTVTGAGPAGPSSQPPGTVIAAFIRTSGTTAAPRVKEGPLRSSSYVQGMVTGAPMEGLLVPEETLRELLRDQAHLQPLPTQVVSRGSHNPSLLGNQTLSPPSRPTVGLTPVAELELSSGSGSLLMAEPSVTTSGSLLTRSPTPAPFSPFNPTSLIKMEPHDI
In short: as §1

ELK4 = biological target: T9, ELK4 (Homo sapiens, UniProt P28324-2 1-405); settings: protein: recombinant; tags: N-terminal GST; dsDNA, one strand shown
T9 sequence: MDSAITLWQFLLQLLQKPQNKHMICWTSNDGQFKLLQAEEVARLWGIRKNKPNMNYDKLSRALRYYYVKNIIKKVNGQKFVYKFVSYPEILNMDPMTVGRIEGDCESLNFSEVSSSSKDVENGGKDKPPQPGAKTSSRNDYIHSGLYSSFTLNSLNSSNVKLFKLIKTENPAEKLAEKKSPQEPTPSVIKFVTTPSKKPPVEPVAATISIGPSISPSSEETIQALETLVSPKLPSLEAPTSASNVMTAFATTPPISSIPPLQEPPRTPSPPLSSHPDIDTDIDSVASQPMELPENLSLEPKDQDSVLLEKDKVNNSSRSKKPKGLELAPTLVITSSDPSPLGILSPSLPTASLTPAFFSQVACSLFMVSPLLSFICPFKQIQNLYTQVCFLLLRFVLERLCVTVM
In short: as §1

ETV2 = biological target: T10, ETV2 (Homo sapiens, UniProt O00321 1-342); settings: protein: recombinant; tags: N-terminal GST; dsDNA, one strand shown
T10 sequence: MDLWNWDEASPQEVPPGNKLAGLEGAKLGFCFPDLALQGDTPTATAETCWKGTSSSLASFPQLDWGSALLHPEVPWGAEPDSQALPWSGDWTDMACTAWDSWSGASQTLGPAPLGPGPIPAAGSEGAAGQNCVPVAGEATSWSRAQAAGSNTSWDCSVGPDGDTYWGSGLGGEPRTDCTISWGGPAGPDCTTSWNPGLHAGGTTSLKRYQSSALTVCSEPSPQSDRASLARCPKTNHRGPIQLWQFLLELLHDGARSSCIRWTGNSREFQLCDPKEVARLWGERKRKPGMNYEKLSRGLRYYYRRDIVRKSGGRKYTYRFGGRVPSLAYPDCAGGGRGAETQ
In short: as §1

ELF3 = biological target: T11, ELF3 (Homo sapiens, UniProt P78545 1-371); settings: protein: recombinant; tags: N-terminal GST; dsDNA, one strand shown
T11 sequence: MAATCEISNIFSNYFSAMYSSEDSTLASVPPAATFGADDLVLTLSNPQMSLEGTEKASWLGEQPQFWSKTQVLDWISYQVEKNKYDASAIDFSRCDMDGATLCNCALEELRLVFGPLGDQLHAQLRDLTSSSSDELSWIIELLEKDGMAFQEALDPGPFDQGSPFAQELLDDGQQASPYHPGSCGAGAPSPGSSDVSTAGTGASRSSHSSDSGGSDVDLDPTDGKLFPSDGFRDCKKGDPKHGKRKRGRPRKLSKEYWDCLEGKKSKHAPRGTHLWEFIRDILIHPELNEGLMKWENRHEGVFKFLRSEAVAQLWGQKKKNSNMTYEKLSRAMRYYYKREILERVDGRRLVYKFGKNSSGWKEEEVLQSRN
In short: as §1

CRX = CRX (Homo sapiens, UniProt O43186 1-299); settings: protein: recombinant; tags: N-terminal GST; dsDNA, one strand shown
Sequence of CRX (O43186 whole entry): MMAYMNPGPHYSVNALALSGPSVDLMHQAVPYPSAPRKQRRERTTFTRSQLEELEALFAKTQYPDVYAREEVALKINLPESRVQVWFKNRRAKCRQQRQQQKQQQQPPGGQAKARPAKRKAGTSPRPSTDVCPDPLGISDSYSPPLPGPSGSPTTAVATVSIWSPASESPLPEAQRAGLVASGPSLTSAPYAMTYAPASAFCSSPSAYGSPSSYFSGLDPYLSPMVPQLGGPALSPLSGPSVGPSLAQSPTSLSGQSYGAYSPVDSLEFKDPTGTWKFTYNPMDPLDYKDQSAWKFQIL
In short: as §1

ETV1 = ETV1 (Homo sapiens, UniProt P50549 1-477); settings: protein: recombinant; tags: N-terminal GST; dsDNA, one strand shown
Sequence of ETV1 (P50549 whole entry): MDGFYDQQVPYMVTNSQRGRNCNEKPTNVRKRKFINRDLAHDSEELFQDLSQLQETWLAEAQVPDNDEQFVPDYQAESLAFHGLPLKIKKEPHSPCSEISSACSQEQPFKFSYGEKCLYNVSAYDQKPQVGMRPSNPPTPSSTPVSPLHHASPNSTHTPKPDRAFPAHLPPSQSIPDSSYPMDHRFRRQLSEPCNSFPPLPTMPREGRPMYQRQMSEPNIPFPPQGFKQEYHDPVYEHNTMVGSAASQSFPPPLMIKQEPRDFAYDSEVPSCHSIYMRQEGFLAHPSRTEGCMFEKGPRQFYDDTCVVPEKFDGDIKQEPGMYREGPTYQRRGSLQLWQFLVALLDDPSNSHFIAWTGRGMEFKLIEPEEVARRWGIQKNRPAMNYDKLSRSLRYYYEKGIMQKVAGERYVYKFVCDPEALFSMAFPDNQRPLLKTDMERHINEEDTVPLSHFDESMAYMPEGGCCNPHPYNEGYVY
In short: as §1

TTGCTC
binding signal (FLI1): 1.35 fold enrichment (6-mer frequency, TF over GST control)
binding signal (ELK1): 1.4 fold enrichment (6-mer frequency, TF over GST control)
binding signal (GABPA): 1.37 fold enrichment (6-mer frequency, TF over GST control)
binding signal (ERG): 1.26 fold enrichment (6-mer frequency, TF over GST control)
binding signal (ELF1): 1.28 fold enrichment (6-mer frequency, TF over GST control)
binding signal (EHF): 1.3 fold enrichment (6-mer frequency, TF over GST control)
binding signal (SPI1): 1.3 fold enrichment (6-mer frequency, TF over GST control)
binding signal (SPIB): 1.25 fold enrichment (6-mer frequency, TF over GST control)
binding signal (ELK3): 1.01 fold enrichment (6-mer frequency, TF over GST control)
binding signal (FEV): 1.25 fold enrichment (6-mer frequency, TF over GST control)
binding signal (ETV5): 1.41 fold enrichment (6-mer frequency, TF over GST control)
binding signal (HSF1): 1.3 fold enrichment (6-mer frequency, TF over GST control)
binding signal (SPIC): 1.34 fold enrichment (6-mer frequency, TF over GST control)
binding signal (ELF4): 1.24 fold enrichment (6-mer frequency, TF over GST control)
binding signal (ELK4): 1.16 fold enrichment (6-mer frequency, TF over GST control)
binding signal (ETV2): 1.4 fold enrichment (6-mer frequency, TF over GST control)
binding signal (ELF3): 1.29 fold enrichment (6-mer frequency, TF over GST control)
binding signal (CRX): 1.17 fold enrichment (6-mer frequency, TF over GST control)
binding signal (ETV1): 1.21 fold enrichment (6-mer frequency, TF over GST control)
